Laboratory results from PubChem BioAssay.
Calls of active or inactive are those of the source. Unless noted, the rule behind the calls is not given here.

What was measured:
[1] = tested on: XIP peptide (Xip251-270) binding; assay: XIP fragment 251-270 binding compounds – biochemical, small-molecule microarray, fluorescence 635/667 nm, 0.1 µg/mL protein, primary screen (AID 1182); conditions: fluorescent protein binding, 635 nm, higher = more signal, called active from +8 up or from −8 down
XIP peptide (Xip251-270) = assay: compounds binding XIP fragment 251-270 – biochemical, small-molecule microarray, fluorescence 635/667 nm, 0.5 µg/mL protein, primary screen (AID 1183); conditions: fluorescence 635 nm, higher = more signal
[2] = blood-stage malaria parasite viability loss – strain 3D7, DAPI fluorescence, 100 nL, primary screen (AID 1184);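 note: parasites grown inside human red blood cells in medium with human serum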; conditions: P. falciparum 3D7 growth, 3 d, higher = more signal
[3] = molecular target: Homeobox protein Hox-A13 (Mus musculus) (UniProt Q62424); assay: disruptors of Hoxa13 oligonucleotide interaction – biochemical, fluorescence polarization, labeled oligonucleotide, primary screen (AID 1185); conditions: Hoxa13:DNA binding, 15 min, higher = more signal, called active from +8 up or from −8 down
Homeobox protein Hox-A13 (Mus musculus), sequence (Q62424 whole entry, looked up): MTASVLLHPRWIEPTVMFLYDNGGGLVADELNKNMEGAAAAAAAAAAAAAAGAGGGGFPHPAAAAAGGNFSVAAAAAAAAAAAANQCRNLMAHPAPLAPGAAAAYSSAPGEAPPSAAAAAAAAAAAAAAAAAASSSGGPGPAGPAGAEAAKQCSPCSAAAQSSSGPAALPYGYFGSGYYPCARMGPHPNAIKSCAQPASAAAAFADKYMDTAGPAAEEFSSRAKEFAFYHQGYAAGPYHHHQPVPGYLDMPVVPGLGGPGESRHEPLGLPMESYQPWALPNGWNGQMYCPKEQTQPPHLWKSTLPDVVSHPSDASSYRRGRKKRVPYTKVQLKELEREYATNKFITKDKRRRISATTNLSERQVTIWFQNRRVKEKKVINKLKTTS

[4] = blockers of DNA damage checkpoint Chk1 activation – imaging, HeLa, hydroxyurea, phospho-Chk1 antibody, percent positive cells, primary screen (AID 1186); conditions: hydroxyurea-induced phospho-Chk1 immunofluorescence imaging, higher = more signal
[5] = blockers of DNA damage checkpoint Chk1 activation – imaging, HeLa, hydroxyurea, phospho-Chk1 nuclear intensity, primary screen (AID 1187); conditions: hydroxyurea-induced phospho-Chk1 immunofluorescence imaging, higher = more signal

| SMILES | composite z-score [1] | composite z-score (XIP peptide (Xip251-270)) | z-score [2] | z-score [3] | z-score [4] | z-score [5] |
| --- | --- | --- | --- | --- | --- | --- |
| O=C1O[C@@H](c2ccccc2)[C@@H](c2ccccc2)N2[C@@H](c3ccc(O)cc3)[C@]3(C(=O)Nc4ccc(C#CC5=CCCCC5)cc43)[C@@H](C(=O)NC[C@H](O)c3ccccc3)[C@H]12 | 0.662 (inactive) | 0.772 | -0.369 | 0.986 (inactive) | -0.384 (inactive) | -0.016 (inactive) |
| NC(N)=NCCCn1cc(CNC(=O)[C@@H](N)Cc2ccccc2)nn1 | 0.196 (inactive) | -1.17 | 0.139 | -1.61 (inactive) | 0.262 (inactive) | -0.174 (inactive) |
| CC(CO)N1C(=O)[C@@H]2[C@H]3C(=O)OCC=C[C@H]3OC23C=CCN(C(C)(C)C)C(=O)[C@@H]13 (some centres undefined) | -0.316 (inactive) | 0.0576 | 0.293 | -5.22 (inactive) | 0.0116 (inactive) | -0.602 (inactive) |
| COc1ccc(C#Cc2ccc3c(c2)[C@]2(C(=O)N3)[C@H](c3ccc(O)cc3)N3[C@H](c4ccccc4)[C@H](c4ccccc4)OC(=O)[C@H]3[C@@H]2C(=O)O)cc1 | -0.101 (inactive) | 0.83 | -1.23 | -5.22 (inactive) | -0.368 (inactive) | -0.664 (inactive) |
| CN(C)CCCNC(=O)[C@@]1(C)c2ccccc2C(=O)N(Cc2ccccc2)[C@H]1c1ccc(CO)cc1 | -0.328 (inactive) | -0.711 | -0.649 | -2.18 (inactive) | 0.559 (inactive) | 0.749 (inactive) |
| C=CCC(OC(C)=O)[C@@H]1[C@@H](N(Cc2ccc(-c3cccc(C(F)(F)F)c3)o2)C(=O)c2ccc(C)cc2)c2cc(OCCCO)ccc2N1C(=O)c1ccc2ccccc2c1 (some centres undefined) | 0.579 (inactive) | 0.0901 | -2.6 | -0.683 (inactive) | -0.793 (inactive) | -0.595 (inactive) |
| O=C1NC(=O)C2C1C=CC(C(O)c1c(F)cccc1Cl)N2Nc1ccc(Cl)cc1Cl (centres undefined) | 0.831 (inactive) | 0.709 | -0.0027 | -6.24 (inactive) | 1.05 (inactive) | 0.702 (inactive) |
| CC(C)OC(=O)C=C1C[C@@H](c2ccc(C(F)(F)F)cc2)O[C@@H](c2ccc(C(F)(F)F)cc2)O1 | 0.416 (inactive) | 0.567 | -0.266 | -3.22 (inactive) | -0.272 (inactive) | 0.0075 (inactive) |
| [N-]=[N+]=NCc1ccccc1C[C@@]1(C(=O)N2CCOCC2)N=C(c2ccc(OCCCO)cc2)O[C@@H]1c1ccccc1 | 0.761 (inactive) | 0.74 | -2.73 | -4.1 (inactive) | 0.123 (inactive) | 0.608 (inactive) |
| COc1ccc([Si](C)(C)[C@@H]2[C@@H](CCO)O[C@]3(C(=O)N(Cc4ccc(N5CCCCC5=O)cc4)c4ccccc43)[C@H]2C)cc1 | 2.99 (inactive) | 0.769 | -2.69 | -5.03 (inactive) | -0.913 (inactive) | 0.261 (inactive) |
| C=CCNC(=O)[C@H]1[C@@H]2C(=O)O[C@@H](c3ccccc3)[C@@H](c3ccccc3)N2[C@@H](c2ccc(O)cc2)[C@]12C(=O)Nc1ccc(C#CC3(O)CCCCCC3)cc12 | 0.692 (inactive) | 0.466 | -0.372 | -3.96 (inactive) | -0.165 (inactive) | -0.244 (inactive) |
| [N-]=[N+]=NCc1ccccc1C[C@]1(C(N)=O)N=C(c2ccc(OCCCO)cc2)O[C@H]1c1ccccc1 | 0.594 (inactive) | 0.692 | -1.42 | -6.49 (inactive) | 0.0449 (inactive) | 0.43 (inactive) |
| CN1C(=O)C2C=CC(C(O)c3ccccn3)N(N(c3ccccc3)c3ccccc3)C2C1=O (centres undefined) | -0.365 (inactive) | 0.891 | -0.215 | -8.63 (active) | 0.46 (inactive) | -0.024 (inactive) |
| CCCCCCc1nc(-c2cc(C)c(OC)c(C)c2)c(C)c2c1[Si](C(C)C)(C(C)C)OC2 | -0.31 (inactive) | -0.306 | -2.23 | -0.241 (inactive) | 0.0933 (inactive) | 0.149 (inactive) |
| CCCCN1CC=CC23O[C@@H]4/C=C\CCC(C)OC(=O)C4[C@H]2C(=O)N(C(CO)C(C)C)[C@@H]3C1=O (some centres undefined) | 0.743 (inactive) | 0.844 | -0.36 | -5.09 (inactive) | -0.428 (inactive) | -0.543 (inactive) |
| O=C1O[C@H](c2ccccc2)[C@H](c2ccccc2)N2[C@H]1[C@@H](C(=O)O)[C@]1(C(=O)Nc3ccc(C#CC4=CCCCC4)cc31)[C@H]2c1ccc(O)cc1 | 0.406 (inactive) | 0.617 | -0.628 | -5.74 (inactive) | -0.0146 (inactive) | -0.19 (inactive) |
| C=C(C)[C@@H]1CC=C(C(O)C2C=CC3C(=O)N(c4ccccc4)C(=O)C3N2Nc2ccccc2F)CC1 (some centres undefined) | 0.301 (inactive) | 0.656 | -0.282 | -1.52 (inactive) | 0.749 (inactive) | 0.372 (inactive) |

| SMILES | composite z-score [1] | composite z-score (XIP peptide (Xip251-270)) | z-score [2] | z-score [3] | z-score [4] | z-score [5] |
| --- | --- | --- | --- | --- | --- | --- |
| CC(=O)NCCCC[C@@H]1NC(=O)[C@@H]2C[C@H](C(=O)NCCCC[N+](C)(C)C)[C@H](c3ccc(O)cc3)N2C1=O | 2.41 (inactive) | 0.842 | -0.859 | 0.749 (inactive) | -0.508 (inactive) | -0.589 (inactive) |
| COC(=O)c1c2oc(c1C(=O)OC)C(=O)N(Cc1ccccc1)Cc1cn(nn1)C[C@H](Cc1ccccc1)NC(=O)N[C@H](CO)CC2 | -0.255 (inactive) | -0.057 | -0.886 | -4.5 (inactive) | -0.962 (inactive) | -0.745 (inactive) |
| CC(C)[Si](C#C[Si](C(C)C)(C(C)C)C(C)C)(O[C@H](C)c1cn([C@H](CO)Cc2ccccc2)nn1)C(C)C | 0.183 (inactive) | 0.348 | 0.67 | -0.249 (inactive) | -0.258 (inactive) | -0.36 (inactive) |
| COC(=O)CCCCCCC(=O)Nc1ccc(NC(=O)CCCC[P+](c2ccccc2)(c2ccccc2)c2ccccc2)cc1 | -0.369 (inactive) | 0.102 | -1.46 | -1.31 (inactive) | -0.917 (inactive) | -1.21 (inactive) |
| C#CCN([C@@H](Cc1ccc(O)cc1)C(=O)OC)[C@@H](/C=C/C1CC1)[C@H](O)Cc1ccccc1 | -0.297 (inactive) | -0.331 | 0.501 | -7.49 (inactive) | -0.453 (inactive) | -0.368 (inactive) |
| CCCNC(=O)[C@@H]1c2ccccc2C(=O)N(C(C)C)[C@H]1c1ccc(CO)cc1 | 0.251 (inactive) | 0.658 | -0.473 | -1.88 (inactive) | -0.247 (inactive) | -0.333 (inactive) |
| COCCCNC(=O)[C@@]1(Cc2ccccc2CN=[N+]=[N-])N=C(c2ccc(OCCCO)cc2)O[C@H]1c1ccccc1 | 1.38 (inactive) | 0.789 | -2.37 | -6.47 (inactive) | -0.371 (inactive) | -0.349 (inactive) |
| OCCCC1=CC(c2ccc(CN3CCCC3)cc2)N(Cc2sc3ccccc3c2Cl)CC1 (centres undefined) | 0.705 (inactive) | 0.797 | -3.1 | -1.38 (inactive) | -0.186 (inactive) | -0.276 (inactive) |
| O=c1n(-c2ccccc2)c(=O)n2n1CC(COc1ccccc1)=C([C@H](O)CCc1ccccc1)[C@@H]2CO | 0.0148 (inactive) | -0.407 | -0.601 | -7.77 (inactive) | -0.268 (inactive) | 0.771 (inactive) |
| CC(CO)N1C(=O)[C@@H]2[C@H]3C(=O)OCC=C[C@H]3OC23C=CCN(Cc2ccccc2)C(=O)[C@@H]13 (some centres undefined) | -0.542 (inactive) | 0.189 | -0.379 | -2.5 (inactive) | -0.539 (inactive) | -0.113 (inactive) |
| C=CCOC(=O)[C@H]1[C@@H]2C(=O)O[C@@H](c3ccccc3)[C@@H](c3ccccc3)N2[C@@H](c2ccc(OCCOC(=O)[C@H]3C[C@H]4C(=O)N[C@@H](CCCCNC(C)=O)C(=O)N4[C@H]3c3ccc(O)cc3)cc2)[C@]12C(=O)Nc1ccccc12 | 2.69 (inactive) | 0.685 | -1.72 | -1.06 (inactive) | 0.203 (inactive) | 0.261 (inactive) |
| C=CC[C@]1(C(=O)NCCN2CCOCC2)N=C(c2ccc(OCCCO)cc2)O[C@H]1c1ccccc1CN=[N+]=[N-] | 0.882 (inactive) | 0.887 | -2.29 | -4.74 (inactive) | -0.005 (inactive) | 0.23 (inactive) |
| COc1ccc(CN(C2=CC[C@@]3(C(N)=O)C(=O)C(Cl)=C(Cl)C(=O)[C@@]3(C#N)C2)S(=O)(=O)c2ccc(Br)cc2)cc1 | 0.68 (inactive) | 0.923 | 0.435 | -6.44 (inactive) | -0.207 (inactive) | -0.179 (inactive) |
| CC(C)C(CO)N1C(=O)[C@@H]2C3C(=O)OCCC/C=C\[C@H]3OC23C=CCN(C(C)(C)C)C(=O)[C@@H]13 (some centres undefined) | -0.68 (inactive) | -0.201 | 1.16 | -5.07 (inactive) | 0.0464 (inactive) | -0.0642 (inactive) |
| O=C(CS)NCCCCCCNC(=O)[C@H]1C[C@H]2C(=O)N[C@@H](Cc3ccccc3)C(=O)N2[C@H]1c1ccc(O)cc1 | 0.398 (inactive) | 0.849 | -0.0607 | -1.23 (inactive) | -0.836 (inactive) | -0.555 (inactive) |
| COC(=O)[C@@]1(Cc2ccc(OC)cc2)[C@H]2c3cc(C(=O)N4CCCC4)n(Cc4cccc5ccccc45)c3C[C@H]2CN1C(=O)c1ccccc1 | 0.0014 (inactive) | 0.658 | -1.58 | -1.44 (inactive) | -0.491 (inactive) | -0.684 (inactive) |
| C=CCC(OC(C)=O)[C@@H]1[C@@H](N(Cc2cccc3ccccc23)C(=O)Cc2ccc(F)cc2)c2cc(OCCCO)ccc2N1C(=O)c1ccc2ccccc2n1 (some centres undefined) | -0.533 (inactive) | -0.272 | -2.13 | -1.34 (inactive) | -0.172 (inactive) | -0.761 (inactive) |
